Screens (PubChem)
The entries come from a sample that favours hits as a whole.
PINK1 expr mod = A Quantitative High throughput Screen to Identify Chemical Modulators of PINK1 Expression; Potency, µM (doses to about 76.6 µM), hits mostly activators; 0.2% of 410,000 active; PINK1 immunofluorescence, high-content cytometry, 24 h; AID 624263, 2012; active means well fitted activation curve with a large enough effect; inconclusive means small, poorly fitted or top-dose-only effect; cell line not stated here; further: nearly all actives have a fitted effect of over 65% in size
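Cells are seeded, rested 12 hours, then given compound at five concentrations or DMSO for 24 hours. After fixation, blocking and antibody staining, PINK1 amount and mitochondrial localization are scored; CCCP serves as control.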
Epigenetic derep = Quantitative High-Throughput Screen for Regulators of Epigenetic Control | murine LDR cells, GFP reporter derepression, 30 h | Potency, µM (series often up to 53.9 µM), usual class: activators | 0.2% of 280,000 active | AID 1865, 2009; further: nearly all actives have a fitted effect of over 60% in size
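GFP-positive cell count by laser-scanning cytometry (objects 20–120 um) after 30 h, 37 C compound exposure of murine LDR cells; reporter is CMV-GFP integrated at a silenced locus, inducible by HDAC or DNMT inhibitors.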
HTT ATP protect = qHTS Multiplex Assay to Identify Dual Action Probes in a Cell Model of Huntington: Cytoprotection (ATP). AID 1471, 2008. PC12 HTT-Q103 induced, cytoprotection, ATP luminescence, 40 h. 0.14% of 230,000 active. Potency, µM (doses to about 56.4 µM), hits mostly activators; further: nearly all actives have a fitted effect of over 45% in size
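Stable PC12 Q103-GFP cells in serum-supplemented, phenol red-free DMEM; induction by tebufenozide at 100 nM final; compound dose series; cell viability quantified luminescently from ATP.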
HttQ103 aggreg = qHTS Multiplex Assay to Identify Dual Action Probes in a Cell Model of Huntington: Aggregate Formation (GFP); 1.1% of 220,000 active; PC12 HttQ103-GFP aggregates, Acumen cytometry, 40 h; Potency, µM (highest dose often 46.1 µM), usual class: inhibitors; further: nearly all actives have a fitted effect of over 60% in size
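Read-out: GFP aggregate count by laser scanning cytometer (488 nm excitation, 500-530 nm emission, 1–25 µm objects >6 SD above background). Cells: PC12, inducible HTTex1-Q103-GFP, 100 nM tebufenozide; compounds titrated.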
Hits are given with their value; – = inactive; ? = inconclusive; · = no result given; ! = not active in a repeat; [ ] = dose if it differs, or a comment. Unless noted, the call rests on the fitted dose curve; in most records, active means well fitted curve in the direction sought with a large enough effect; inconclusive means small, poorly fitted or top-dose-only effect, or another doubt; inactive means no such curve, though single readings can be large; an effect the other way counts as inactive or inconclusive.

SMILES	PINK1 expr mod	Epigenetic derep	HTT ATP protect	HttQ103 aggreg
COc1ccc2[nH]c(=O)c(CN(Cc3cccs3)C(=S)Nc3cccc(C)c3)cc2c1	–	–	–[10 µM]	–
CC(C)CC(=O)Nc1cccc(-c2csc(-c3ccccc3)n2)c1	–	–	–[10 µM]	?
Cc1onc(-c2ccccc2Cl)c1C(=O)N(C)C1CCCCC1	–	–	–	14µM
Fc1ccc(Nc2ncnc3sc4c(c23)CCC4)cc1F	–	–	–[10 µM]	10µM
O=C(CCN1CCOCC1)Nc1cccc(Br)c1	–	–	–[0.074 µM]	–
COC(=O)c1ccc(Nc2c([N+](=O)[O-])ccc3nonc23)cc1	14.1µM	·	·	·
CC1O[C@@H](O[C@H]2C(Oc3cc(O)c4c(=O)cc(-c5ccc(O)cc5)oc4c3)OC(CO)C(O)C2O)C(O)C(O)C1O (some centres undefined)	–	–	·	·
CCOC(=O)N/N=C/c1c(C)nn(-c2cccc(C(F)(F)F)c2)c1Cl	–	–	–[1.9 µM]	–
CCc1ccc(/C=C/c2c[nH]c3ccccc23)[n+](CC)c1	32µM	–	–[10 µM]	?
O=C(Cc1ccc(Br)cc1)Nc1ncc([N+](=O)[O-])s1	25µM	–	–[10 µM]	–[9.22 µM]
C[C@@H](C[C@@H](O)[C@H](O)C(C)(C)O)[C@@H]1CC[C@]2(C)C3=CC[C@H]4C(C)(C)C(=O)CC[C@]4(C)[C@H]3CC[C@@]12C	–	–	·	35.5µM
CCC1(C)Cc2c(sc3nnn(CC(=O)Nc4ccc(C)cc4)c(=O)c23)CO1 (centres undefined)	10µM	–	–	–
O=c1[nH]c2ccc([N+](=O)[O-])cc2nc1/C=C(\O)c1ccccc1	28µM	6.3µM	–[10 µM]	–[9.22 µM]
Cc1ccc(Cl)cc1N1CCN(C(=O)CSc2nnc3n2C(C)(C)Cc2ccccc2-3)CC1	–	–	?	7.9µM
Cc1nn(C)c2ncc(C(=O)c3ccccc3O)cc12	–	·	·	·
CC(=O)N1N=C(c2ccc(C)o2)CC1c1ccc(F)cc1 (centres undefined)	–	–	–[10 µM]	?
FC(F)Oc1ccc(NC(=S)NCc2ccccc2)cc1	–	–	–[1.9 µM]	–
CCOCCn1c(CC)nc2ccccc21	–	–	–[10 µM]	–[9.22 µM]
c1ccc(C[n+]2cccc3c4ccccc4ccc32)cc1	–	–	–	28.2µM
CN(C)C=Nc1ncc2c([nH]c3ccccc32)c1C#N	–	–	–	6.3µM
CN(C)C(=O)COc1ccc2cc(-c3ccccc3)c(=O)oc2c1	–	–	–[10 µM]	–
COc1ccc(-c2n[nH]c(C(F)(F)F)c2-c2cc3ccccc3o2)c(O)c1	–	–	–[10 µM]	3.55µM
O=C1c2ccccc2C(=O)C12OC2c1ccc(Cl)cc1Cl (centres undefined)	–	–	–[10 µM]	25.1µM
Cc1ccc(C(=O)N/C(=C\c2ccc(-c3ccc(Br)cc3)o2)C(=O)NCCCN(C)C)cc1	–	–	–[10 µM]	?
CCC1(C)Cc2c(sc3nnn(CC(=O)Nc4cccc5ccccc45)c(=O)c23)CO1 (centres undefined)	?	–	–	–
SMILES	PINK1 expr mod	Epigenetic derep	HTT ATP protect	HttQ103 aggreg
CCCCC(=O)Nc1cccc(NC(=O)c2ccc(Br)cc2)c1	–	–	–	–
CC(NC(=O)/C(C#N)=C/c1ccc(OCC(=O)O)cc1)c1ccccc1 (centres undefined)	–	·	·	·
Cc1cccc(CNC(=O)c2cnn(-c3nccc(-c4ccccc4F)n3)c2C)n1	–	·	·	·
CCCc1nc2ccccc2c(=O)n1/N=C/c1c(C)[nH]n(-c2ccc(C)cc2)c1=O	–	–	–[0.074 µM]	18µM
O=C(NCCC1=CCCCC1)C(=O)NCC(c1ccco1)N1CCN(c2ccccc2)CC1 (centres undefined)	13µM	–	–[10 µM]	–
CSc1ccccc1OCc1cc(C(=O)N2CCc3sccc3C2)no1	–	·	·	·
O=C(c1ccc(S(=O)(=O)Cc2ccccc2Cl)c([N+](=O)[O-])c1)N1CCN(c2ccccn2)CC1	–	–	–	16µM
Cc1cc(C)n(C(=O)CN2C(=O)CCC2=O)n1	–	–	–	–
COc1ccccc1NS(=O)(=O)c1cc(NC(=O)CN2C(=O)NC3(CCCCC3)C2=O)ccc1C	–	·	·	·
O=[N+]([O-])c1ccc(N=Nc2c(O)[nH]c3ccc(F)cc23)cc1	–	·	·	·
O=C(N=Nc1c(O)[nH]c2ccccc12)Nc1ccccc1	–	·	·	·
CCC(C)Cn1c(C)nc2ccccc21 (centres undefined)	–	–	–	20µM
CCOC(=O)c1c(C)[nH]c(C(=O)COC(=O)CNC(=O)c2ccccc2Cl)c1C	–	–	–[1.9 µM]	–
O=c1cc(-c2ccco2)oc2c1ccc1ccccc12	–	–	–	?
COc1ccccc1Oc1nc2c(C)cccn2c(=O)c1/C=C(\C#N)c1nc2ccccc2[nH]1	25.1µM	12.6µM	·	·
C=CCOC(=O)C1=C(C)NC(SCC(=O)Nc2nccs2)=C(C#N)C1c1cccs1 (centres undefined)	–	–	–	12.6µM
CCOC(=O)c1cnc2c(c(C)nn2-c2ccc(C)cc2)c1Cl	–	·	·	·
O=C(Nc1ccccc1)Nc1ccc(S(=O)(=O)N2CCCCC2)cc1	–	–	–[10 µM]	12.6µM
CN(C)Cc1c(O)ccc2cc(-c3nc4ccccc4n3C)c(=O)oc12	–	·	·	·
CCC(=O)N1CCc2cc(CNS(=O)(=O)c3ccc(CC(C)C)cc3)ccc21	–	–	·	·
CCSc1nnc(NC(=O)C(CC)(C(F)(F)F)C(F)(F)F)s1	?	–	–	–[9.22 µM]
Cc1cc(-c2ccc(N=Nc3c(S(=O)(=O)O)cc4cc(S(=O)(=O)O)cc(N)c4c3O)c(C)c2)ccc1N=Nc1c(S(=O)(=O)O)cc2cc(S(=O)(=O)O)cc(N)c2c1O	·	·	–	0.02µM
CN(C)/C=C/C(=O)c1nnn(C2CCCCC2)c1NC1CCCCC1	–	–	–	?
O=[N+]([O-])c1cc(S(=O)(=O)Nc2cccc(C(F)(F)F)c2)ccc1-n1nnc2ccccc21	22µM	–	–	11µM
CCn1cc(C(=O)O)c(=O)c2cc(F)c(N/N=C/c3ccccc3[N+](=O)[O-])cc21	40µM	–	–[10 µM]	?
SMILES	PINK1 expr mod	Epigenetic derep	HTT ATP protect	HttQ103 aggreg
COc1ccc(CN(C)C(=O)CCl)cc1	–	–	?	12.6µM
CCOC(=O)c1ccc(NC(=O)CSc2nc(-c3ccc(F)cc3)cc(C(F)(F)F)c2C#N)cc1	–	7.08µM	·	·
CCOC(=O)c1sc(NC(=O)OC)c(C(=O)OC)c1C	–	–	·	–
C=CCn1c(-c2ccc(OC)cc2)nc2ccccc21	–	–	–[10 µM]	11µM
COc1cccc(CC2(CO)CCCN(S(=O)(=O)N(C)C)C2)c1 (centres undefined)	–	–	–[10 µM]	–[9.22 µM]
Cc1cccc2c(N=NC(=O)c3ccc(NS(=O)(=O)c4cccs4)cc3)c(O)[nH]c12	–	·	·	·
NC(=O)C1CC(=O)N(c2ccc(OCC(=O)Nc3ccccc3F)cc2)C1 (centres undefined)	–	·	·	·
O=C1S/C(=C\c2ccc(O)c([N+](=O)[O-])c2)C(=O)N1Cc1cccc([N+](=O)[O-])c1	40µM	–	–[10 µM]	–[9.22 µM]
CCN(CC)C(=O)CSc1nc(-c2cccs2)cc(-c2cccs2)c1C#N	–	35.5µM	–[10 µM]	–
COc1ccc(CC(=O)OCC(=O)NCc2ccc(Cl)cc2)cc1	–	–	–	–
CCN(CC)c1ccc(/C=N/N2CC(=O)NC2=S)cc1	40µM	·	·	·
O=C(Nc1cccnc1)Nc1ccccc1Cl	–	–	0.794µM	·
COC(=O)c1cc(C)sc1NC(=O)C1CC(=O)NN1Cc1ccccc1 (centres undefined)	–	–	–[10 µM]	–
